# Experimental data as given in PubChem BioAssay AID1851 (National Center for Advancing Translational Sciences (NCATS), 2009).
# The whole screen tested about 16,000 compounds, of which about 5,700 (36%) were called active. Another 24% or so got no clear call; they are omitted. The call rests on the fitted dose curve; in most records, active means well fitted curve in the direction sought with a large enough effect; inconclusive means small, poorly fitted or top-dose-only effect, or effect the other way; inactive means no such curve, though single readings can be large or run the other way. This is one part of the list.
# Molecular target: Cytochrome P450 1A2 (Homo sapiens) (UniProt P05177)
# Test: Cytochrome panel assay with activity outcomes
# Details: recombinant CYP, pro-luciferin dealkylation, luminescence, p450-cyp1a2; series mostly up to 57.1 µM
# On the % scale 0 is the no-effect control and ±100 the full control effect.
# Chain of Cytochrome P450 1A2 (Homo sapiens) (P05177 whole entry, looked up): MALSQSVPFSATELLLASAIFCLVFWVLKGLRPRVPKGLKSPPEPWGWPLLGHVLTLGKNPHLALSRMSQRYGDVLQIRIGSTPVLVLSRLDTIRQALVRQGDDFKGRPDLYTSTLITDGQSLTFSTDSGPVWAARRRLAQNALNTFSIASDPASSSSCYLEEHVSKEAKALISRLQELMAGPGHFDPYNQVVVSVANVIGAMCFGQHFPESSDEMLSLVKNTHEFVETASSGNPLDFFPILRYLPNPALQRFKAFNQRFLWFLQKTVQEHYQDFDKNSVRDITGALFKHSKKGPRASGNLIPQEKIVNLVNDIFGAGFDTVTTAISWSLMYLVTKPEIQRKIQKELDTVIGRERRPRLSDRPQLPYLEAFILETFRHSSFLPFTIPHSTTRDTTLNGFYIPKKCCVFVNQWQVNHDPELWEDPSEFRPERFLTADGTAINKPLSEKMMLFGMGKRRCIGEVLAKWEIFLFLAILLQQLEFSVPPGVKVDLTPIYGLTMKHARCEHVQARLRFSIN
Structure (SMILES),AC50,"activity, negative = inhibition"
COc1ccccc1NC(=O)CC1COc2ccccc2O1 (stereo not drawn),7.08 µM (active),
CCOC(=O)Cc1cc(=O)n2[nH]c(C)c(C#N)c2n1,inactive,
CCNc1ncc2nc(CCc3ccccc3)c(=O)n(C)c2n1,2.51 µM (active),
CN(C)C(=O)c1ccc(-c2ccc3ncnc(Nc4ccccc4)c3c2)cc1,15.8 µM (active),
COC(=O)C1=C(C)Nc2ncnn2C1c1cccnc1 (stereo not drawn),inactive,
CCOc1ccc(-n2c(SCC(=O)Nc3ccc(OC)cc3OC)nc3c(c2=O)SCC3)cc1,inactive,
NC(=O)NCc1ccc(Cl)cc1,inactive,
CO[C@@H]1CC[C@@]2(C)[C@@H](CC[C@@]3(C)[C@H]2CC=C2[C@H]4CC(C)(C)[C@H](O)[C@@H](OC(C)=O)[C@]4(CO)[C@H](O)C[C@]23C)[C@@]1(C)CO (tested in a mixture with another compound),inactive,
CCN1C(=O)[C@H]2[C@H]3[C@H](O)[C@H](O)C/C(=N/OCC[C@H]4C=C[C@H](OC(C)=O)[C@@H](COC(C)=O)O4)[C@@H]3CC[C@@H]2C1=O,,-1.02% [at 11.4 µM] (inactive)
CC1CCN(c2cc(N3CCC(C)CC3)c([N+](=O)[O-])cc2/C=C(\C#N)c2nn(-c3ccccc3)c(N)c2C#N)CC1,inactive,
O=c1[nH]c(SCc2c(Cl)c(Cl)c(Cl)c(Cl)c2Cl)nc(=S)[nH]1,1 µM (active),
CNc1ncnc2c1ncn2[C@H]1C[C@@H](OP(=O)(O)O)[C@H](COP(=O)(O)O)O1,inactive,
O=C(CSc1nnc(-c2ccccc2)n1-c1ccccc1)c1cccs1,14.1 µM (active),
CCN[C@@H]1C[C@H](C)S(=O)(=O)c2sc(S(N)(=O)=O)cc21,inactive,
CCOC(=O)c1c(C)[nH]c2ccc3c(c12)CN1CCc2cc(OC)ccc2[C@@H]1O3,0.158 µM (active),
C=C1C(=O)C=C2CN(C(=O)c3ccccc3)[C@@](Cc3ccc(F)cc3)(C(=O)OC)[C@@H]12,15.8 µM (active),
CC(=O)NNc1nc2ccccc2s1,11.2 µM (active),
COc1ccc(NC(=O)C23CC4CC(C2)CC(n2cnc(Br)n2)(C4)C3)c(C)c1,inactive,
CCOC(=O)c1c(C)nc2sc3c(=O)n(-c4ccc(OC)cc4)nnc3c2c1-c1ccc(OC)cc1,inactive,
CC[C@@]12CCCN3CCc4c(n(c5ccccc45)[C@](O)(C(=O)OC)C1)[C@H]32,inactive,

Structure (SMILES),AC50,"activity, negative = inhibition"
COc1cc(C(=O)NCCC(C)C)c([N+](=O)[O-])cc1OC,inactive,
COc1ccc(NC(=O)CSc2nncn2C)c([N+](=O)[O-])c1,11.2 µM (active),
O=C(Nc1ccccc1[N+](=O)[O-])C1C(c2ccccc2)=C1c1ccccc1,inactive,
Cc1c(CCO)c(=O)n(-c2ccccc2)n1S(=O)(=O)c1c(Cl)cc(Cl)cc1Cl,12.6 µM (active),
CCOC(=O)CSc1n[nH]c(NC(=O)c2cccc(C(F)(F)F)c2)n1,3.16 µM (active),
O=C(CSCc1ccc(Cl)cc1)Nc1ccc2c(c1)OCCO2,17.8 µM (active),
COc1ccc2[nH]cc(CCNc3ccnc(-c4ccc(C(=O)N(C)C)cc4)n3)c2c1,12.6 µM (active),
O=c1n(-c2ccccc2)c(=O)n2n1CC[C@H]1/C(=N\OCc3ccccc3)[C@H]3O[C@@H]3[C@@H](O)[C@@H]12,,-12.4% [at 11.4 µM] (inactive)
COCCn1c(=O)c(-c2ccccc2)nc2cnc(OC)nc21,1 µM (active),
Oc1c(CN2CCOCC2)ccc(CN2CCOCC2)c1O,,-11.9% [at 2.29 µM] (inactive)
CCOC(=O)N1CCN(S(=O)(=O)c2ccc3[nH]cc(C(=O)O)c(=O)c3c2)CC1,inactive,
C#CCn1c(S(=O)(=O)Cc2ccc(OC)cc2)nc(-c2ccccc2)c1-c1ccccc1,inactive,
CN(C)C(=O)/N=N\C(=O)N(C)C,inactive,
O=C(COc1ccc2ccccc2c1)Nc1ccc(Cc2ccncc2)cc1,0.112 µM (active),
COc1cccc(C(=O)NNC2=CC(=O)CC(C)(C)C2)c1,inactive,
Cc1ccc(OCC(O)Cn2c3ccccc3c3ccccc32)cc1 (stereo not drawn),1.41 µM (active),
FC(F)(F)c1ccccc1-c1nccc(NCc2cccs2)n1,1.26 µM (active),
CCOc1cc(NC(=O)c2cccs2)c(OCC)cc1NC(=O)c1ccco1,inactive,
Cn1c(O)c(C(C#N)=C2N=c3ccccc3=N2)c2ccccc21,1.58 µM (active),
C/C(=N/Nc1nc(C)cc(=O)[nH]1)C(=O)O,,-8.18% [at 11.4 µM] (inactive)

Structure (SMILES),AC50,"activity, negative = inhibition"
CC(C)C(NS(=O)(=O)c1cccc2nsnc12)C(=O)N1CCc2ccccc2C1 (stereo not drawn),inactive,
O=C1C=C(NCCc2cc(Br)c(O)c(Br)c2)C(=O)c2ncccc21,3.16 µM (active),
CN(CC(=O)O)Cc1c(O)c(Cl)cc(Cl)c1Cl,,-0.983% [at 2.29 µM] (inactive)
Cc1noc(C)c1-c1ccc2ncnc(NCc3ccccc3)c2c1,3.16 µM (active),
CC(C)NC(=O)N1CCCC2(CCN(C(=O)c3ccco3)CC2)C1,inactive,
Cc1ccccc1OCC(O)Cn1c2ccccc2c2ccccc21 (stereo not drawn),1.78 µM (active),
CC1(C)CC(=O)C(CCC(=O)c2ccccc2)C(C)(C)N1 (stereo not drawn),inactive,
CCCc1nnc(SCC(=O)N2C(C)CCCC2C)n1CCCOC (stereo not drawn),inactive,
Cc1nc2ccccn2c1C(=O)N/N=C/c1ccccc1[N+](=O)[O-],15.8 µM (active),
Cc1cccc(Cn2cnc3c(NS(C)(=O)=O)c(C)c(C)cc32)c1,3.16 µM (active),
c1ccc(Nc2nc(-c3cccnc3)nc3ccccc23)cc1,0.398 µM (active),
COc1ccc(NC(C)=O)cc1NC(=O)CN1CCN(C2c3ccccc3-c3ccccc32)CC1,28.2 µM (active),
CN1CCCC2(CCN(C(=O)c3cc(C(F)(F)F)cc(C(F)(F)F)c3)CC2)C1,inactive,
CC(C)(N=NC(C)(C)C1=NCCN1)C1=NCCN1,,-3.55% [at 11.4 µM] (inactive)
CCC(=O)Nc1ccc(/C(C)=N\NS(=O)(=O)c2ccc(C)cc2)cc1,25.1 µM (active),
CCNc1ncc2nc(-c3ccccc3)c(=O)n(Cc3cccs3)c2n1,0.316 µM (active),
O=C(Nc1cccc(NC(=O)c2ccc(-c3cccc(Br)c3)o2)c1)c1ccco1,3.16 µM (active),
Cc1ccc(CNC(=O)CN2C(=O)COc3ccc(C)cc32)cc1,3.16 µM (active),
